Reference: the supplement of paper PMC11732987, “Enantioselective OTUD7B fragment discovery through chemoproteomics screening and high-throughput optimisation” (Communications Chemistry, 2025)

How the values were obtained:
Assay in all cases: log2 ratio of Biotin-Ahx-Ub-VS probe labelling (fragment/DMSO); higher = less target engagement (more negative = stronger competition), active = hit call of the paper (q ≤ 0.05, log2 ratio ≤ -1)
Conditions in all cases: compound concentration: 200 uM; treatment time: 3 h
USP34 = USP34 (UniProt Q70CQ2)
USP34, sequence (Q70CQ2 whole entry, the tested form may be a part): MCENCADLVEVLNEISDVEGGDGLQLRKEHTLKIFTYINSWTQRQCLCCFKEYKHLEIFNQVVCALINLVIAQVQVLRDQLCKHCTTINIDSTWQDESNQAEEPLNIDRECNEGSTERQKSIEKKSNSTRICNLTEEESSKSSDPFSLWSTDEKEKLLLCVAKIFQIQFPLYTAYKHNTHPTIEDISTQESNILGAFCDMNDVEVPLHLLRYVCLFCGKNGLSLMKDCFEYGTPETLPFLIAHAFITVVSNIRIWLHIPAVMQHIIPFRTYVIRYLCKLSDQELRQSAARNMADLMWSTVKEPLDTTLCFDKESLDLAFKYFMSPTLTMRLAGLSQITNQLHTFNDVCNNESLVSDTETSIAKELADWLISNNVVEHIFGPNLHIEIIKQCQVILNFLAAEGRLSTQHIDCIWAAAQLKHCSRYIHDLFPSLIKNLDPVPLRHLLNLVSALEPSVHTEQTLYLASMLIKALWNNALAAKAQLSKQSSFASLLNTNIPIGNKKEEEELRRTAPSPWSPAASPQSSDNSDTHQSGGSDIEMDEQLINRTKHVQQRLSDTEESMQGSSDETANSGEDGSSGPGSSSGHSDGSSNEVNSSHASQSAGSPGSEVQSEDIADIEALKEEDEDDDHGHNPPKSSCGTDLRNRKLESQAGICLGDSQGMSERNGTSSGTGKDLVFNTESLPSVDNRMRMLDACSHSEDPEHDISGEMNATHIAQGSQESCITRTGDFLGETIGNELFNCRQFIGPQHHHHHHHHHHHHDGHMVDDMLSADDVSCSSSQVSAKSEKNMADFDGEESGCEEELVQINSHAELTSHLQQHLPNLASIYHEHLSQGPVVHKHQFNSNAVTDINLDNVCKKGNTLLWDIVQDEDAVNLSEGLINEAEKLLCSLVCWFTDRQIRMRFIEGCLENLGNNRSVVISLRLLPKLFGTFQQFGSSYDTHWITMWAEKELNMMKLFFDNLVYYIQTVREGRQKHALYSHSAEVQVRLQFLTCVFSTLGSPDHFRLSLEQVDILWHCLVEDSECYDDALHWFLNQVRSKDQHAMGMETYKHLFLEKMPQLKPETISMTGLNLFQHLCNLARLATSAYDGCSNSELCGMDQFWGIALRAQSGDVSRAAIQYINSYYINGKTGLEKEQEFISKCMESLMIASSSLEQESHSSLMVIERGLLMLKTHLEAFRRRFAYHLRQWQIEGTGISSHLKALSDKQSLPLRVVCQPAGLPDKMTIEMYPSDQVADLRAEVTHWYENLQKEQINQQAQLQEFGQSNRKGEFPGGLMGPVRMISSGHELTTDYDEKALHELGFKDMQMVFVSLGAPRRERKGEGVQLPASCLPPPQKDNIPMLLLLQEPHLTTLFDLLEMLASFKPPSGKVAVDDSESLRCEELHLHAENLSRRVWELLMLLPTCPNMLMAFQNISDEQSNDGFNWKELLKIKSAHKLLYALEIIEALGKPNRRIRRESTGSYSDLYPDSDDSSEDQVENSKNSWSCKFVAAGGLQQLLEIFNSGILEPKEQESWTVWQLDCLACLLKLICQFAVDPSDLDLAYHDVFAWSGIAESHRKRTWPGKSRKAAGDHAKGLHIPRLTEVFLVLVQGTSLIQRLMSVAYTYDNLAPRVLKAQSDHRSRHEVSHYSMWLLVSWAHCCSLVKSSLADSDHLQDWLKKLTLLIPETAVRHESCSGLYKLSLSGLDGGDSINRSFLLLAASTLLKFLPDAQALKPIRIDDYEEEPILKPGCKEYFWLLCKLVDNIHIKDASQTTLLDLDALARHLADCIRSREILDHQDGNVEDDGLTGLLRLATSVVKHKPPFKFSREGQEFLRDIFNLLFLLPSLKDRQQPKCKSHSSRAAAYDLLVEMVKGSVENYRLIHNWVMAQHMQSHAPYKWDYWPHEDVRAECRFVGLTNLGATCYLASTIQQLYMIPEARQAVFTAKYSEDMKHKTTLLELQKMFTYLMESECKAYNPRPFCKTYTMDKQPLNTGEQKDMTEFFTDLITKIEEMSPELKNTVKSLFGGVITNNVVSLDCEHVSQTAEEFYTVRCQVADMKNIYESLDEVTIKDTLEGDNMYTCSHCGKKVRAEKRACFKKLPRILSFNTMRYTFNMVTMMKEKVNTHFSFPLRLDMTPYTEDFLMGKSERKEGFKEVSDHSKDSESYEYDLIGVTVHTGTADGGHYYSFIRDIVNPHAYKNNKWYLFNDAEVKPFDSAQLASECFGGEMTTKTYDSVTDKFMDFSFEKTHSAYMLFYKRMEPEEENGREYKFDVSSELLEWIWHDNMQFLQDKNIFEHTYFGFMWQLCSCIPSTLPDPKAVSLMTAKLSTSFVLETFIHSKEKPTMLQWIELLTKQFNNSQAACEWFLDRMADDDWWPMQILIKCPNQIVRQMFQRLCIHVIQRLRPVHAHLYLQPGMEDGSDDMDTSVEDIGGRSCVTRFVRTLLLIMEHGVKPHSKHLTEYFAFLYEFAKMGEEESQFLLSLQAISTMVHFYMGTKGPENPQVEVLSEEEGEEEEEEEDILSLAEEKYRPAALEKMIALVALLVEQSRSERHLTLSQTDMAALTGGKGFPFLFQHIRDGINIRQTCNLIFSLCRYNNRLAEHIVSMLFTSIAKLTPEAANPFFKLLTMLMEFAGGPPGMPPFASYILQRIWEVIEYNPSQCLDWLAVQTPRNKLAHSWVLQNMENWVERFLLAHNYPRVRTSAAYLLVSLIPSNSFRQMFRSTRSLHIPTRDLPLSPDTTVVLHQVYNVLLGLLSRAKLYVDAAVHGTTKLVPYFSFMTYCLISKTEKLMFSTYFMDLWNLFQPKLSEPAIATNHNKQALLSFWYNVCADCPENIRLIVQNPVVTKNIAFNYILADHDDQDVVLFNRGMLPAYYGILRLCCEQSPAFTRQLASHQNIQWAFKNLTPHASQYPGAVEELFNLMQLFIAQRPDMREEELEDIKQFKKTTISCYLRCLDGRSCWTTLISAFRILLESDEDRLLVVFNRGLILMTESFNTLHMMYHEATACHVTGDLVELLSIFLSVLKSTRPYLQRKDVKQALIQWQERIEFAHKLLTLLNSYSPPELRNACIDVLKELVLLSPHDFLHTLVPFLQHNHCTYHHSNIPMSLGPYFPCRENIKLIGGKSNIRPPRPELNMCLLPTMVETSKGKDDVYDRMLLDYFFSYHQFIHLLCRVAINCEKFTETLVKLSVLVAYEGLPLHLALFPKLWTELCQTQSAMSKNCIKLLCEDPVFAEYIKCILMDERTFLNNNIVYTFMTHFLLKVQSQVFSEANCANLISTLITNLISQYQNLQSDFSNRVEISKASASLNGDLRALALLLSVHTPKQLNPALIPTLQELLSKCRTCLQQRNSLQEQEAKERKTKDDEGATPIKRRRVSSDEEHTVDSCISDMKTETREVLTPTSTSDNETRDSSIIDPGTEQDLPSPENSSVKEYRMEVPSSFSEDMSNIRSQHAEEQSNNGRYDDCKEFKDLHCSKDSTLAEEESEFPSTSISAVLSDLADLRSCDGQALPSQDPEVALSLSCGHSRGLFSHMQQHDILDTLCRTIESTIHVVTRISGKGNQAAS
Summary of the method: (§1)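 Each value is an average log2 ratio of fragment to vehicle, tested by unpaired t-test. The underlying Spectronaut label-free quantities were global-median-normalised, and only proteins with ≥2 unique peptides were included. Triplicate HEK293T lysate samples (495 µg) were exposed to fragment at 200 µM or vehicle for 3 h, then to Biotin-Ahx-Ub-VS at 0.5 µM final for 1 h, before NeutrAvidin enrichment of labelled DUBs, LysC and trypsin digestion, and diaPASEF LC-MS/MS.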

USP36 = target: T1, USP36 (UniProt Q9P275)
T1 sequence (whole entry): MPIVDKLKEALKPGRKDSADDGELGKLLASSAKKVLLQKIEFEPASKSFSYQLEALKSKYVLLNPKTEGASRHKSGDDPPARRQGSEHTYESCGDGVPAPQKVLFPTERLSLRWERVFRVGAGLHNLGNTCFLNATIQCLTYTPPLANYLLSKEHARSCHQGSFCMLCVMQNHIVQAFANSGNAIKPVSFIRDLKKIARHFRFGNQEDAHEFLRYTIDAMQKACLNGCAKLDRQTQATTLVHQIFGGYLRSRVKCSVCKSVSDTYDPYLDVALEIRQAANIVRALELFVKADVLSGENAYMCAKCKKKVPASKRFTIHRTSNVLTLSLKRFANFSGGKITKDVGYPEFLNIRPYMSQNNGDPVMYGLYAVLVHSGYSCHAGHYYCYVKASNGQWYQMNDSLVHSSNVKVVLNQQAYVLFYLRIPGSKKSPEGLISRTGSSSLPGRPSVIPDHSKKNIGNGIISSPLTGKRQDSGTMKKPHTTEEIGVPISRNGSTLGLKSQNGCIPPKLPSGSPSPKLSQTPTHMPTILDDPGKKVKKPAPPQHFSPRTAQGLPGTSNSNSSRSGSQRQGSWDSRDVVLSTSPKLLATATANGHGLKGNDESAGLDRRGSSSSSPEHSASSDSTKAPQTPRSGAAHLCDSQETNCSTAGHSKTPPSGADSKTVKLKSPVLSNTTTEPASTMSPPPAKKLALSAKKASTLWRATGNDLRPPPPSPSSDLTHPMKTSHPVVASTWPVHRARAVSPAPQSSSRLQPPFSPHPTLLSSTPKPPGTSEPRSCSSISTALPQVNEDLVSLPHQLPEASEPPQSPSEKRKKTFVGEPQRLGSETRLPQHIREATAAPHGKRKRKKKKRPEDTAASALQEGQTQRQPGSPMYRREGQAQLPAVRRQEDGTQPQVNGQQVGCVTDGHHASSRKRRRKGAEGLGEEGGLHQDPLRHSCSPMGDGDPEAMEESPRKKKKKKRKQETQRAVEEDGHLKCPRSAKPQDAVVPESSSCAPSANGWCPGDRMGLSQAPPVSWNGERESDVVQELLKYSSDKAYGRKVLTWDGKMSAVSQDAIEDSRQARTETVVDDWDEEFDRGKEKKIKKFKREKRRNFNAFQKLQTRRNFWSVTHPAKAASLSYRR
Summary of the method: as §1

USP38 = target: T2, USP38 (UniProt Q8NB14)
T2 sequence (whole entry): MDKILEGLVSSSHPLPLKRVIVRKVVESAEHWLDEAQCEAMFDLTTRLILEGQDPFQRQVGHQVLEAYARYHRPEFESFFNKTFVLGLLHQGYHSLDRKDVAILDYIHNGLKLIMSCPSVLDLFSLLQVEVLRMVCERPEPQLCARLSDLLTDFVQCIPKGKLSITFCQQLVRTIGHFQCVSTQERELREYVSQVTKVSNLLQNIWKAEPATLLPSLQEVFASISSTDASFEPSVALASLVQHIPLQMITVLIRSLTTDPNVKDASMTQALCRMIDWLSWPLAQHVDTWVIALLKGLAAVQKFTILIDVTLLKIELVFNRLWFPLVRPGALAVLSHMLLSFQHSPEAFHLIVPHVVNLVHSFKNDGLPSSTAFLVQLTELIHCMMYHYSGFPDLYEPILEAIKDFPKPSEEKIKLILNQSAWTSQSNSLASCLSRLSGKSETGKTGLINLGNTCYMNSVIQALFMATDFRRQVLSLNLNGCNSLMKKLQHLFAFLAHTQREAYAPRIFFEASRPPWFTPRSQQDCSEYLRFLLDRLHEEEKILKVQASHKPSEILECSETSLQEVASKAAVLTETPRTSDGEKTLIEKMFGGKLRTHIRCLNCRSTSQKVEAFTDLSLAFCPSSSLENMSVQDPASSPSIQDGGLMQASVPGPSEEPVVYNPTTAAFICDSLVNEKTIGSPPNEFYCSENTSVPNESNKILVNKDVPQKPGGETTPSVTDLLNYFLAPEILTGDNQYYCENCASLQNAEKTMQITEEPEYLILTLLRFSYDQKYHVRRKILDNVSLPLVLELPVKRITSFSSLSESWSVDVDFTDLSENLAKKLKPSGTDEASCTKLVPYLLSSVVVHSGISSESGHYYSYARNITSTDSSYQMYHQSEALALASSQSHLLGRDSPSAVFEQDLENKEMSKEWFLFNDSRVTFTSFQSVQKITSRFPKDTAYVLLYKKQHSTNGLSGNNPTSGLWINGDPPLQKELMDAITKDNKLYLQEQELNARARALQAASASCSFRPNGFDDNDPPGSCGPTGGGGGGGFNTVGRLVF
Summary of the method: as §1

USP39 = target: T3, USP39 (UniProt Q53GS9)
T3 sequence (whole entry): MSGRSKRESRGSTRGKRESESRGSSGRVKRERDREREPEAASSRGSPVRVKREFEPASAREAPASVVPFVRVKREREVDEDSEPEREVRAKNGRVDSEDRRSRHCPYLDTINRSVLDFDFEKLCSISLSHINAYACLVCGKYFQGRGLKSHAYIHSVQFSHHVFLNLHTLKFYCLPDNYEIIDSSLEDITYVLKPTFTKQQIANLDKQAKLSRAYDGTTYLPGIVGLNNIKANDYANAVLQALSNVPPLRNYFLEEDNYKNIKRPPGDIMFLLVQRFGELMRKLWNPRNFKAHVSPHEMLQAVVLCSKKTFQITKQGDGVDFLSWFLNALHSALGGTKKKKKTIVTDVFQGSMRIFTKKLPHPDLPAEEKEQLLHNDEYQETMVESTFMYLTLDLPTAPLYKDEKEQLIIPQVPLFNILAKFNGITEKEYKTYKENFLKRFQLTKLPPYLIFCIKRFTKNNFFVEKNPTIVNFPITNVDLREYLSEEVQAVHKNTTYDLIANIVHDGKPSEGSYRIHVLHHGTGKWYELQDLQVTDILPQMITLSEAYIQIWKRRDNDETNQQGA
Summary of the method: as §1

USP4 = target: T4, USP4 (UniProt Q13107)
T4 sequence (whole entry): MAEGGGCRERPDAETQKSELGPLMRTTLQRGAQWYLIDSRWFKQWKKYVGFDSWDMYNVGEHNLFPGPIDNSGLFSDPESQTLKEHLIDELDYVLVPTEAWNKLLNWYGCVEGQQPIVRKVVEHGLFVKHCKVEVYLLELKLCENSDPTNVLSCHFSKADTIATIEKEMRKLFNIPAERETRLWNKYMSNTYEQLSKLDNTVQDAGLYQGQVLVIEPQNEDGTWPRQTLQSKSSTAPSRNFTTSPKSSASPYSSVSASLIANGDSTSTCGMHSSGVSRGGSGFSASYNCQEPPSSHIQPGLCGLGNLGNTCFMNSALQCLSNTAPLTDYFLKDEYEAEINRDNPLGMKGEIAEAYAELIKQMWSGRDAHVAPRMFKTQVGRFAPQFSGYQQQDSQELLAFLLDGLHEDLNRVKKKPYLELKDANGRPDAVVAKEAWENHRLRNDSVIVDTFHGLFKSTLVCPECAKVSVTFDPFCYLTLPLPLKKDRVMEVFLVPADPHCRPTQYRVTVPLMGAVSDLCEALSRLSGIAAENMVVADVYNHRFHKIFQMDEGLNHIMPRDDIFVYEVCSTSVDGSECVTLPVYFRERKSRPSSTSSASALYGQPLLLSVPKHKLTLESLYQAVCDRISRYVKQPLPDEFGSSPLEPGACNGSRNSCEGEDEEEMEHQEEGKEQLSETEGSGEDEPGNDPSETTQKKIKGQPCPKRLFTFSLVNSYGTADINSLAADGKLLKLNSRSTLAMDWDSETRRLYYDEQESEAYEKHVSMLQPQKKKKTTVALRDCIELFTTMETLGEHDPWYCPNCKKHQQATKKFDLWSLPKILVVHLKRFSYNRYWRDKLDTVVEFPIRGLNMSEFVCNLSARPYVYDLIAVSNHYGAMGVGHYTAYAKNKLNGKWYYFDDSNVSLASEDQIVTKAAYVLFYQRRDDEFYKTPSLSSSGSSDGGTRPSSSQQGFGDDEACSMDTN
Summary of the method: as §1

Measured: log2 ratio of Biotin-Ahx-Ub-VS probe labelling

O=C(CCl)NC1CCCCNC1=O (stereo not given)
inactive: USP34 -0.126 | USP36 -0.314 | USP38 -0.0226 | USP39 0.0502 | USP4 -0.25
